# Results published in PubChem BioAssay AID2409 (Southern Research Specialized Biocontainment Screening …, 2010).
# Measured potencies and affinities stand elsewhere. Unmarked numbers belong to inactive results. The rule behind the calls is not given here.
# Experiment: VEEV CPE inhibition, infected Vero cells, confirmatory, 66.6 µM top concentration (AID 2409)
# Conditions: series mostly up to 66.6 µM; CPE inhibition: at the top concentration
row,SMILES,CPE inhibition
1,Cc1cccc2c(=O)n3c(nc12)CCC3,-4.01%
2,CC1CC(C)CN(C(=O)CSc2nc3ccccc3c(=O)n2-c2ccc(F)cc2)C1 (stereo not given),-17.1%
3,OC1c2cc(Br)ccc2N=C2CCCCCN21 (stereo not given),-33.9% [at 134 µM]
4,OC1c2cc(Br)ccc2N=C2CCCCN21 (stereo not given),-26.5% [at 134 µM]
5,O=C(CSc1nc2cccc(I)c2c(=O)n1-c1ccccc1)Nc1ccc2c(c1)CCC2,-11.4% [at 134 µM]
6,CC1(O)c2cc(Br)ccc2N=C2CCCN21 (stereo not given),-18%
7,O=[N+]([O-])c1ccc2c(c1)C(O)N1CCCC1=N2 (stereo not given),-4.15%
8,O=C(CSc1nc2ccc(F)cc2c(=O)n1-c1ccccc1)Nc1ccc2c(c1)CCC2,-96.1% [at 134 µM]
9,O=c1c2cccc(Cl)c2nc2n1CCC2,-11.8%
10,O=C(CSc1nc2ccccc2c(=O)n1-c1ccc(F)cc1)Nc1cccc2ccccc12,-2.62%
11,O=c1c2cc(Br)ccc2nc2n1CC/C2=C/c1ccccc1,-43.2%
12,COc1ccccc1NC(=O)CSc1nc2ccccc2c(=O)n1-c1ccc(F)cc1,15.2%
13,CC(=O)Nc1ccc2nc3n(c(=O)c2c1)CCC3,-33.2%
14,O=c1c2cc([N+](=O)[O-])ccc2nc2n1CCC2,-0.71%
15,OC1c2c(F)cccc2N=C2CCCCCN21 (stereo not given),-30.5% [at 134 µM]
16,O=C(CSc1nc2ccccc2c(=O)n1-c1ccc(F)cc1)Nc1ccc2c(c1)OCCO2,-20.3%
17,O=C(CSc1nc2ccccc2c(=O)n1-c1ccccc1F)Nc1ccc2c(c1)CCC2,-5.29%
18,O=c1c2cc(Cl)cc(Cl)c2nc2n1CCC2,-11.7%
19,OC1c2cc(I)ccc2N=C2CCCN21 (stereo not given),-61.1% [at 134 µM]
20,COc1cccc(-n2c(SCC(=O)Nc3ccc4c(c3)CCC4)nc3ccccc3c2=O)c1,-32.3%
